This note sets out measurements from PubChem BioAssay (NCATS).

Results filed as inconclusive are left out. Values without a mark were called inactive. The source made the active and inactive calls. Calls follow the shape of the dose curve; as a rule, active = well fitted inhibition curve with a large enough effect; inconclusive = small, poorly fitted or top-dose-only effect; inactive = no such curve, though single readings can be large or run the other way.
Potency is read from the fitted curve at half-maximal effect.

The test system of the first assay is Zika virus NS2B-NS3 protease (linked). Kind of assay: 384 well plate NINDS AMC confirmatory qHTS for Zika virus inhibitors (AID 1347163). Also: nearly all actives have a fitted effect of over 50% in size. Particulars: Recombinant NS2B-NS3 protease, Ac-VKTGKR-AMC fluorescence; series mostly up to 100 µM; activity change, negative = inhibition: at the top concentration. An excerpt:
Description: Assay Submitters (PI): Avindra Nath, Ph.D., National Institute of Neurological Disorders and Stroke (NINDS), Bethesda, MD Radhakrishnan Padmanabhan, Ph.D., Georgetown University (GU), Washington D.C. Zika Virus causes congenital defects, including microcephaly and is associated with Guillain-Barre syndrome, eningoencephalitis and myelitis in infected adult. […] Using a target-based approach, we hope to establish a screening paradigm to uncover novel, cell-active NS2B-NS3 protease (Zika Virus) specific inhibitors from NCATS' collection of small molecules using qHTS. […] Four assay panel was created to identify potential Zika Virus inhibitors. Namely, (1) GU unlinked NS2B-NS3 AMC tagged protease qHTS, (2) GU unlinked NS2B-NS3 Rhodamine tagged protease qHTS, (3) NINDS linked NS2B-NS3 AMC tagged protease qHTS, (4) NINDS linked NS2B-NS3 Rhodamine tagged protease qHTS. Active compounds are validated using a secondary assay in 384 well plate format. Early Translation Branch (ETB) National Center for Advancing Translational Sciences (NCATS), Rockville, MD National Institute of Health (NIH), Bethesda, Maryland
384-well NINDS AMC Assay The protease was diluted to 7.5 nM, 40.9 nM, or 82 nM in assay buffer and dispensed into a 96-well PCR plate (Applied Biosystems); 20 or 22 microL was transferred to a black 384-well assay plate (final protease concentration of 5 nM, 30 nM, or 60 nM, respectively). Compounds (3 microL, 1 microM - 10 mM, DMSO) were diluted and transferred to the assay plate (final concentrations ranged from 100 nM to 1 mM). Compounds were incubated with protease for ~15 minutes. The substrate, Ac-VKTGKR-AMC (Genscript), was dissolved in DMSO to a concentration of 6 mM and further diluted into assay buffer to a working concentration of 180 microM, then dispensed into a 384-well preparation plate (Eppendorf). A multichannel repeat pipettor was used to add 3 or 5 microL of substrate to the assay plate to give a final concentration of 30 microM. The plate was incubated in the dark at room temperature. After 25 minutes, the fluorescence intensity (excitation: 355 nm, emission: 460 nm) was measured and normalized to no-enzyme and no-inhibitor controls. Aprotinin39 (VWR) was used as an intraplate control.
For orientation: Quantitative high-throughput screening tests each substance at several concentrations.
Consider `CC(C)(Sc1ccc(CCN(CCCCC2CCCCC2)C(=O)NC2CCCCC2)cc1)C(=O)O`, for which the Potency is 3160 nM (active).

Consider `Cc1cc2c(C(C)C)c(O)c(O)c(C=O)c2c(O)c1-c1c(C)cc2c(C(C)C)c(O)c(O)c(C=O)c2c1O`, for which the Potency was 35500 nM (active).

`Cc1cc(SCc2sc(-c3ccc(C(F)(F)F)cc3)nc2C)ccc1OCC(=O)O`: the Potency is 2820 nM (active).

Another assay concerns Zika virus NS2B-NS3 protease (linked construct). The assay can be described thus: 384 well plate NINDS Rhodamine confirmatory qHTS for Zika virus inhibitors (AID 1347164). Also: nearly all actives have a fitted effect of over 65% in size.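 As to activity change, negative = inhibition: top concentration of the series differs between compounds; plate controls were no-inhibitor control for no effect and no-enzyme control for full effect.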 The settings on record: rhodamine-110 peptide substrate fluorescence; series mostly up to 100 µM; activity change, negative = inhibition: at the top concentration. The gist of the method: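 Fluorescence at 485/538 nm was measured 25 minutes after adding 10 microM Ac-LKRR-Rd substrate, in the dark at room temperature. The protease (5, 30 or 60 nM final) had been preincubated ~15 minutes with compound; aprotinin as control.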
In the case of `CC(C)(Sc1ccc(CCN(CCCCC2CCCCC2)C(=O)NC2CCCCC2)cc1)C(=O)O`, the “activity change, negative = inhibition” value was -244%.

`Cc1cc2c(C(C)C)c(O)c(O)c(C=O)c2c(O)c1-c1c(C)cc2c(C(C)C)c(O)c(O)c(C=O)c2c1O`: the “activity change, negative = inhibition” value is -235% [at 1 mM].

Regarding `Cc1cc(SCc2sc(-c3ccc(C(F)(F)F)cc3)nc2C)ccc1OCC(=O)O`, the Potency is 2820 nM (active).
